Compounds without any hit were thinned out: in the full panel of roughly 83,000, 20% have a hit.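 Note: values are percent growth. 100 is the growth of untreated cells, values between 100 and 0 indicate rising inhibition; between -100 and 0 indicates cell death.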 Values without a mark were called inactive. Active and inactive are the calls of the source. How the source made its calls: active means growth percent below 10; inactive means the rest.
Tests used:
Experiment in all cases: NCI-60 one-dose screen, 48 h (100 = growth as untreated, 0 = no growth, -100 = all killed)
Conditions in all cases: 10 µM unless noted
[1] = tested on: NCI-H23 lung
[2] = tested on: NCI-H226 lung
[3] = tested on: NCI-H322M lung
[4] = tested on: HOP-62 NSCLC
[5] = tested on: NCI-H460 lung
[6] = tested on: NCI-H522 lung
[7] = tested on: A549/ATCC NSCLC
[8] = tested on: 786-0 renal
[9] = tested on: COLO 205 colon
[10] = tested on: DU-145 prostate
[11] = tested on: MALME-3M melanoma
[12] = tested on: MDA-MB-231 breast
[13] = tested on: RXF 393 renal
[14] = tested on: SF-268 CNS
[15] = tested on: SF-295 CNS
[16] = tested on: SF-539 CNS
[17] = tested on: UACC-257 melanoma
[18] = tested on: M14 melanoma
[19] = tested on: K-562 leukemia

| SMILES | growth [1] | growth [2] | growth [3] | growth [4] | growth [5] | growth [6] | growth [7] | growth [8] | growth [9] | growth [10] | growth [11] | growth [12] | growth [13] | growth [14] | growth [15] | growth [16] | growth [17] | growth [18] | growth [19] |
| --- | --- | --- | --- | --- | --- | --- | --- | --- | --- | --- | --- | --- | --- | --- | --- | --- | --- | --- | --- |
| CCCCCCCCCCCC1=NC(C)(C)CN1CCO | 65.1% | 88.2% | 87.7% | 56.4% | 46.2% | 69.2% | 89.9% | 70.4% | -57.7% (active) | 77.8% | 88.9% | 53.7% | 35.4% | 67.2% | 81.4% | 78.9% | 77.9% | 48.4% | – |
| O=S1(=O)NCCCN1CCNc1nccc(-c2c(-c3cccc(O)c3)nc3sccn23)n1 | 83.7% | 84.9% | 85.1% | 118% | 67.1% | 76% | 124% | 59.3% | 32.6% | 74.2% | 17.3% | 50.7% | 64.3% | 81.3% | 112% | 70.3% | 39.9% | 7.6% (active) | – |
| O=C1OCC2=C1C(c1ccccc1)c1cc3c(cc1N2CCO)OCO3 (stereo unspecified) | 42.5% | 49% | 85.8% | 40.3% | -3.16% (active) | -23.7% (active) | 58.7% | 32.1% | -8.27% (active) | 69.4% | 50% | 52.2% | 24.8% | 49% | -12.8% (active) | -0.802% (active) | 58.3% | 3.99% (active) | – |
| CCCCCCCCCCCCNC(=O)N[C@H](C(=O)N[C@H]1/C=C/OCCNC(=O)/C=C/[C@H](C(C)C)NC1=O)C(C)C | 60.4% | -3.01% (active) | 97.1% | 76.7% | 82.6% | 47.6% | 94.7% | 99.8% | 103% | 66.9% | 71% | 81.2% | 83.6% | 46.2% | 95.2% | 54.6% | 93.1% | 87.2% | – |
| CCOC(=O)c1cnc(SCC)nc1SC#N | 94.6% | 142% | 103% | 121% | 115% | 31.8% | 101% | 101% | 82.1% | 103% | 97.7% | 98.2% | 173% | 103% | 106% | 89.2% | 92.6% | 84.7% | – |
| Nc1c(N)c2ccccc2c2ccccc12 | 98.4% | 92.2% | 115% | 95% | 113% | 111% | 105% | 103% | 124% | 111% | 110% | 85.3% | 109% | 115% | 100% | 94.6% | 106% | 113% | – |
| Cc1cc(-c2ccccc2)on1 | 106% | 99.4% | 90.5% | 92.9% | 112% | 97.9% | 104% | 95.2% | 109% | 111% | 102% | 105% | 119% | 103% | 100% | 88.8% | 109% | 105% | – |
| CCOC(=O)c1ccc2c(c1)nc(-c1ccc(Cl)cc1)n2-c1cc(C(C)(C)C)[nH]n1 | 44.5% | 29.5% | 64.1% | 39.3% | 23.1% | 26.1% | 39.9% | 14.1% | 34.7% | 53.4% | 33.5% | 54.1% | 21.4% | 44.8% | 16.9% | 11.3% | 73.2% | 9.36% (active) | – |
| c1ccc2c(N=NSc3ncnc4nc[nH]c34)c3ccccc3nc2c1 | -8.68% (active) | -23% (active) | 8.38% (active) | -49.9% (active) | 2.58% (active) | -74.9% (active) | -24.4% (active) | -5.12% (active) | -95.3% (active) | 8.43% (active) | -17.9% (active) | 5.25% (active) | -20.8% (active) | 3.15% (active) | 20.1% | 5.02% (active) | -13.9% (active) | -25.4% (active) | – |
| Cc1ccsc1C(=O)CC(=O)C(F)(F)C(F)(F)C(F)(F)F | 104% | 93.1% | 104% | 99.4% | 114% | 112% | 99.4% | 106% | 112% | 112% | 105% | 96.6% | 108% | 107% | 97.1% | 102% | 108% | 117% | – |
| CC[C@]1(O)C[C@H]2CN(CCc3c([nH]c4ccccc34)C(C(=O)OC)(c3cc4c(cc3OC)N(C)[C@H]3[C@@](O)(C(=O)OC)[C@H](OC(C)=O)[C@]5(CC)[C@@H]6C[C@@H]6CN6CC[C@]43[C@@H]65)C2)C1 (stereo partly specified) | 19.8% | -25.3% (active) | 53.8% | 24.6% | 10.7% | -9.66% (active) | 19.8% | -8.75% (active) | -73.3% (active) | 12.1% | 20.5% | -12% (active) | 35% | -4.98% (active) | -15.1% (active) | -22% (active) | 68.2% | -72% (active) | – |
| Oc1c(C(Nc2cccc3ccccc23)c2ccccc2)ccc2cccnc12 (stereo unspecified) | 41.8% | 50.6% | 37.2% | 52.2% | 5.7% (active) | 16.1% | – | -13.6% (active) | 38% | 35% | 31.7% | 17.8% | 69.4% | 23.4% | 7.99% (active) | 43.3% | 22.5% | 0.701% (active) | 11.6% |
| CCCCOc1nc2ccc(C)cc2cc1/C=C/C(=O)/C=C(O)/C=C/c1cc2cc(C)ccc2nc1OCCCC | 92% | 102% | 92% | 87.3% | 106% | 85% | – | 96.5% | 114% | 112% | 118% | 103% | 108% | 103% | 101% | 103% | 89.4% | 98.4% | 99.2% |
| CSc1nc(N)c2[nH]c(-c3cc4ccccc4[nH]c3=O)nc2n1 | 83.9% | 105% | 67% | 115% | 60.4% | 57.2% | – | 72.1% | 97.9% | 72.6% | 90.7% | 98.8% | 76.8% | 78.2% | 99.2% | 102% | 104% | 77.4% | 92.7% |
| Clc1ccc(-c2nc(-c3cccs3)no2)cc1 | 89.9% | 97.3% | 99.4% | 85.9% | 97.4% | 85.8% | – | 94.5% | 109% | 97.4% | 111% | 84.2% | 114% | 102% | 108% | 102% | 86.4% | 105% | 101% |
| C=C(C)[C@@H]1CC[C@]2(C(=O)NC(COC(=O)C(Cl)Cl)(COC(=O)C(Cl)Cl)COC(=O)C(Cl)Cl)CC[C@]3(C)[C@H](CC[C@@H]4[C@@]5(C)CC[C@H](OC(C)=O)C(C)(C)[C@@H]5CC[C@]43C)[C@@H]12 | 72% | 84.2% | 88.8% | 82.7% | 15.8% | 48.1% | – | 37.3% | 36.1% | 50.7% | 96.2% | 54.1% | 42.6% | 58.8% | 60.9% | 76.5% | 79.5% | 59.9% | 25.2% |
| COc1cc(/C=C/c2cc(/C=C/c3ccc(O)c(OC)c3)n(C(=O)c3ccccc3Br)n2)ccc1O | 17.7% | 38.5% | 39.5% | 43.5% | 9.15% (active) | 4.2% (active) | – | 9.91% (active) | 23.9% | 28.9% | 23.4% | 39.7% | -3.83% (active) | 28% | -29.7% (active) | 4.02% (active) | 87.1% | 5.42% (active) | 3.62% (active) |
